{"source": "PubChem BioAssay (NCATS)", "note": "Results filed as inconclusive are left out. Values without a mark were called inactive. Calls come from the whole dose curve; as a rule, active = well fitted inhibition curve with a large enough effect; inconclusive = small, poorly fitted or top-dose-only effect; inactive = flat fitted curve, though single readings scatter. % is set by controls: 0 for no effect and ±100 for the full control effect."}
{"molecular_target": "Calcium and integrin-binding protein 1 (Homo sapiens) (UniProt Q99828)", "sequence (Q99828 whole entry, looked up)": "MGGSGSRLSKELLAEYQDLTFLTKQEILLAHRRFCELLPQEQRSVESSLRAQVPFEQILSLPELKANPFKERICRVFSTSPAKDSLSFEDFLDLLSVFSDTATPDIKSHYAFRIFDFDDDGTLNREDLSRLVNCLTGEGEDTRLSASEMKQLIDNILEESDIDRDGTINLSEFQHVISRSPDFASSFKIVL", "experiment": "Primary qHTS for Identification of Calcium Integrin Binding Protein 1 (CIB1) Competitor (AID 1508620);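 note: GST tagged CIB1 binding a fluorescein labelled alphaIIb integrin peptide tracer; top concentration of the series differs between compounds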", "details": "CIB1-GST / FITC-alphaIIb peptide fluorescence polarization; series mostly up to 114 µM; activity change, negative = inhibition: at the top concentration", "outline": "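CIB1-GST (1 uM final) and compound incubated 15 min at room temperature before adding FITC-alphaIIb peptide tracer (100 nM final). Competition for binding read by fluorescence polarization (ex 480, em 540) after another 15 min at room temperature.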"}
{"compound": "CC[C@]12C=CCN3CC[C@@]4(c5cc([C@@]6(C(=O)OC)C[C@H]7C[C@@H](C(C)(F)F)CN(Cc8c6[nH]c6ccccc86)C7)c(OC)cc5N(C)[C@H]4[C@@](O)(C(=O)OC)[C@@H]1OC(C)=O)[C@@H]32", "activity change, negative = inhibition": "0.761% [at 30.2 µM]"}
{"compound": "O=C(c1ccccc1)c1ccc2nc(NC(=O)c3csc(C4CCN(c5ncnc6ccsc56)CC4)n3)[nH]c2c1", "activity change, negative = inhibition": "4.9%"}
{"compound": "CC1(C)CC[C@]2(C(=O)O)CC[C@]3(C)C(=CCC4[C@@]5(C)CC[C@H](O[C@@H]6O[C@H](CO)[C@@H](O)[C@H](O)[C@H]6O[C@@H]6O[C@H](CO)[C@@H](O)[C@H](O)[C@H]6O)[C@@](C)(CO)C5CC[C@]43C)[C@@H]2C1", "note": "(some centres undefined)", "activity change, negative = inhibition": "1.07% [at 30.2 µM]"}
{"compound": "Cc1cc2c(c(=O)[nH]1)OC(C(O)CC(C)C)O2", "note": "(centres undefined)", "activity change, negative = inhibition": "-5.43%"}
{"compound": "CCC(CC)C(=O)Nc1sc2c(c1C#N)CCC(C(C)(C)CC)C2", "note": "(centres undefined)", "activity change, negative = inhibition": "5.68%"}
{"compound": "CN(C)CCn1cc(S(=O)(=O)c2cccc(F)c2)c2cccnc21", "activity change, negative = inhibition": "1.67%"}
{"compound": "CC(=O)OC1C[C@]2(C)C(O)CC(C)=C[C@H](OC(=O)c3ccc(O)cc3)C2[C@]1(O)C(C)C", "note": "(some centres undefined)", "activity change, negative = inhibition": "1.35% [at 57.7 µM]"}
{"compound": "CC(=O)C=C=C1C(C)(C)CC(O[C@@H]2O[C@H](CO)[C@@H](O)[C@H](O)[C@H]2O)CC1(C)O", "note": "(some centres undefined)", "activity change, negative = inhibition": "3.62% [at 57.7 µM]"}
{"compound": "CNC(=O)c1ccccc1Nc1nc(Nc2ccc3c(c2OC)CCC[C@@H](N2CCN(CCO)CC2)C3)ncc1Cl", "activity change, negative = inhibition": "0.33%"}
{"compound": "NCc1ccc(Nc2ncc(F)c(Nc3ccccc3)n2)cc1", "activity change, negative = inhibition": "-4.3%"}
{"compound": "Cc1cc(C(=O)N2Cc3cnn(C)c3Nc3ccccc32)ccc1CNC(=O)N1CCC[C@H]1C(=S)N1CCCN(C)CC1", "activity change, negative = inhibition": "2.82%"}
{"compound": "O=C(c1ccc(/C=C/c2n[nH]c3ccccc23)cc1)N1CCNCC1", "activity change, negative = inhibition": "5.11%"}
{"compound": "COC(=O)N1CCC(n2ncc3c(N4CCOCC4)nc(-c4ccc(NC(=O)Nc5ccc(CO)cc5)cc4)nc32)CC1", "activity change, negative = inhibition": "0.925%"}
{"compound": "O=C1C=CC2OC(c3ccccc3)C(O)C2O1", "note": "(centres undefined)", "activity change, negative = inhibition": "-8.79%"}
{"compound": "COc1cc(N)c(Cl)cc1C(=O)NC[C@@H]1CCN2CCC[C@@H]12", "activity change, negative = inhibition": "-4.51%"}
{"compound": "COC(=O)C1(C)c2[nH]c3ccccc3c2CCN1C(=O)CCl", "note": "(centres undefined)", "activity change, negative = inhibition": "3.65%"}
{"compound": "CO/N=C(/C(=O)N[C@@H]1C(=O)N2C(C(=O)O)=C(Cn3ccc(=N)n3CCO)CS[C@H]12)c1csc(N)n1", "activity change, negative = inhibition": "-2%"}
{"compound": "COc1cc(C(=O)OC[C@@]2(O)CO[C@@H](O[C@H]3[C@H](Oc4ccc(C(=O)O)cc4OC)O[C@H](CO)[C@@H](O)[C@@H]3O)[C@@H]2O)ccc1O", "activity change, negative = inhibition": "1.51% [at 30.2 µM]"}
{"compound": "CC1(C)CC[C@]2(C(=O)O)CC[C@]3(C)C(=CCC4[C@@]5(C)C[C@@H](O)[C@H](O)C(C)(C)C5CC[C@]43C)C2C1", "note": "(some centres undefined)", "activity change, negative = inhibition": "-7.16% [at 57.7 µM]"}
{"compound": "Cn1c2ccc(F)cc2c2c(C(=O)N3CCCC3)cn(-c3ccccc3)c(=O)c21", "activity change, negative = inhibition": "-2.92%"}
{"compound": "C=C(C(=O)O)C1CCC2(C)CCCC(C)(O)C2C1", "note": "(centres undefined)", "activity change, negative = inhibition": "3.2%"}
{"compound": "CC(C)(O)C1CCC(C)(C2CCC3(C)C4CCC5C(C)(C(=O)OC6OC(CO)C(O)C(O)C6O)C(O)CC(O)C56CC46CCC23C)O1", "note": "(centres undefined)", "activity change, negative = inhibition": "-6.21% [at 30.2 µM]"}
{"compound": "C[C@@H](Oc1cc(-n2cnc3ccc(OC4CCN(C)CC4)cc32)sc1C(N)=O)c1ccccc1C(F)(F)F", "activity change, negative = inhibition": "-7.47%"}
{"compound": "C[C@@H]1C(=O)O[C@H](C)[C@H]1CC(=O)[C@](C)(O)[C@H]1CC[C@@]2(O)C3=CC(=O)[C@@H]4C[C@@H](O)[C@@H](O)C[C@]4(C)C3CC[C@]12C", "note": "(some centres undefined)", "activity change, negative = inhibition": "0.859% [at 57.7 µM]"}
{"compound": "CC(C)C1=CC2C(CC[C@]2(C)O)[C@](C)(O)CC1", "note": "(some centres undefined)", "activity change, negative = inhibition": "1.2%"}
{"compound": "O=C(OC[C@H]1O[C@H](O[C@]2(CO)O[C@H](CO)[C@@H](O)[C@@H]2O)[C@H](O)[C@@H](O)[C@@H]1O)c1ccccc1", "activity change, negative = inhibition": "-5.75% [at 57.7 µM]"}
{"compound": "Fc1ccc2nc(CCC#Cc3ccccn3)cn2c1", "activity change, negative = inhibition": "0.273%"}
{"compound": "CCCOC(c1cc2nccc(C(=O)O)c2[nH]1)c1ccccc1Cl", "note": "(centres undefined)", "activity change, negative = inhibition": "-2.45%"}
{"compound": "CNC(=O)c1cccc(-c2ccc3c(N4CCOC[C@@H]4C)nc(N4CCOC[C@@H]4C)nc3n2)c1", "activity change, negative = inhibition": "3.05%"}
{"compound": "CCOc1ccc2nc(SCCN3CCOCC3)[nH]c2c1", "activity change, negative = inhibition": "-5%"}
{"compound": "COc1cc(C(=O)NC2CCN(C)CC2)ccc1Nc1ncc2c(n1)N(C1CCCC1)CC(F)(F)C(=O)N2C", "activity change, negative = inhibition": "-5.09%"}
{"compound": "CC1(C)CC(NC(=O)C(=O)Nc2ccc(Br)cc2)CC(C)(C)N1", "activity change, negative = inhibition": "0.539%"}
{"compound": "COC(=O)C[C@H]1[C@]2(C)C3=C(C)[C@H](c4ccoc4)C[C@H]3O[C@@H]2[C@H](OC(C)=O)C2[C@](C)(C(=O)OC)C=CC(=O)[C@@]21C", "note": "(some centres undefined)", "activity change, negative = inhibition": "0.407% [at 57.7 µM]"}
{"compound": "COc1c2ccoc2cc2oc(CO[C@@H]3O[C@H](CO)[C@@H](O)[C@H](O)[C@H]3O)cc(=O)c12", "activity change, negative = inhibition": "0.683% [at 57.7 µM]"}
{"compound": "COc1c2c(c(C)c3c1C(=O)OC3)O[C@@]1(C)CC(O)C(C(C)(C)O)[C@](C)(CCC(=O)O)[C@H]1C2", "note": "(some centres undefined)", "activity change, negative = inhibition": "3.47% [at 57.7 µM]"}
{"compound": "C/C=C(\\C)C(=O)O[C@@H]1CC2[C@@H](CC=C3C[C@@H](O[C@H]4C[C@H](OC)[C@H](O[C@H]5C[C@H](OC)[C@H](O[C@@H]6O[C@H](C)[C@@H](O[C@H]7C[C@H](OC)[C@H](O[C@@H]8O[C@H](CO)[C@@H](O)[C@H](O)[C@H]8O)[C@@H](C)O7)[C@H](OC)[C@H]6O)[C@@H](C)O5)[C@@H](C)O4)CC[C@@]32C)[C@@]2(O)CC[C@H](C(C)=O)[C@@]12C", "note": "(some centres undefined)", "activity change, negative = inhibition": "2.76% [at 12.4 µM]"}
{"compound": "CNC(=O)c1ccccc1Nc1nc(Nc2ccc(N3CCNCC3)cc2)ncc1Cl", "activity change, negative = inhibition": "-6.03%"}
{"compound": "C=C1C(=O)O[C@@H]2C[C@H](C)[C@@]3(O)C=C(C(C)=O)[C@]4(CC3C[C@H]12)C(=O)O[C@H]1C[C@@H](C)C(CCC(C)=O)=CC[C@H]14", "note": "(some centres undefined)", "activity change, negative = inhibition": "-17.1% [at 57.7 µM]"}
{"compound": "CC1(C)CC[C@]2(C(=O)O[C@@H]3O[C@H](CO)[C@@H](O)[C@H](O)[C@H]3O)CC[C@]3(C)C(=CCC4[C@@]5(C)C[C@@H](O)[C@H](O)[C@@](C)(CO)C5CC[C@]43C)C2[C@@H]1O", "note": "(some centres undefined)", "activity change, negative = inhibition": "1.26% [at 30.2 µM]"}
